# The supplement of paper PMC6522484
# ± gives the standard deviation of the averaged measurements.
# Test system: DLD1
# Assay: cell viability (CellTiter-Glo) relative to plate median (fraction of plate median); higher = more viable cells
# Settings: 5 µM; treatment time 24 h; reporter: 7TFP
# Procedure, shortened: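 Values are well luminescence normalised to the plate median, from either a firefly luciferase or a CellTiterGlo readout on parallel plates. The cells, colorectal cancer lines stably transduced with lentiviral 7TFP or TCF4/Wnt firefly luciferase reporters, were treated with library compounds at a final 5 µM for 24 h. The mean of two independent replicates is listed.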
row,SMILES,cell viability
1,"C=C1C2CCC3(C)C(c4ccoc4)OC(=O)CC13OC1CC(OC(C)=O)C(C)(C)C(CC(=O)OC)C12C (stereo not drawn) [3beta-ACETOXYDEOXYANGOLENSIC ACID, METHYL ESTER]",0.908 ± 0.14
2,CC1(C)C=CC(=O)[C@@]2(C)C1CC(=O)[C@]1(C)C2CC[C@@]2(C)[C@H](c3ccoc3)OC(=O)C3OC321 (stereo partly drawn),1 ± 0.012
3,N[C@@H](Cc1cc(I)c(Oc2cc(I)c(O)c(I)c2)c(I)c1)C(=O)O,1.01 ± 0.037
4,COc1ccc2ccc(=O)oc2c1,1.02 ± 0.021
5,O=C1c2c(O)cccc2C([C@@H]2O[C@H](CO)[C@@H](O)[C@H](O)[C@H]2O)c2cc(CO)cc(O)c21 (stereo partly drawn),1.05 ± 0.1
6,OC[C@@H](O)[C@@H](O[C@@H]1O[C@H](CO)[C@@H](O)[C@H](O)[C@H]1O)[C@H](O)[C@@H](O)CO,0.959 ± 0.058
7,CC(=O)C12OC(C)(c3ccccc3)OC1CC1C3CCC4=CC(=O)CCC4(C)C3CCC12C (stereo not drawn),0.963 ± 0.039
8,CC1(C)CC[C@]2(C(=O)O)CC[C@]3(C)C(=CC[C@@H]4[C@@]5(C)CC[C@H](O)C(C)(C)[C@@H]5[C@H](O)C[C@]43C)[C@@H]2C1,0.946 ± 0.076
9,CCOC(=O)[C@H](CCc1ccccc1)N[C@@H](C)C(=O)N1[C@H](C(=O)O)C[C@H]2CCCC[C@@H]21,0.923 ± 0.14
10,CC(=O)O[C@H]1CC[C@]2(C)C3=C(CC[C@H]2C1(C)C)[C@]1(C)CC[C@H]([C@H](C)CCC=C(C)C)[C@@]1(C)CC3,0.966 ± 0.036
11,COc1ccc2c(=O)c(-c3cc4c(cc3OC)OCO4)coc2c1,0.995 ± 0.093
12,OCC(S)CS (stereo not drawn),0.884 ± 0.063
13,COc1ccc([C@@H]2CC(=O)c3c(O)cc(O)cc3O2)cc1O,1.01 ± 0.014
